Consider seven targets from the supplement of paper PMC10849652.

The full data set covers some 7,900 targets. This sample favours those with a hit. About 0.6% of all pairs of compound and target were hits. Unmarked numbers belong to inactive results.

What all share (assay): log2 fold change, soluble protein after heating vs DMSO (PISA); higher = thermal stabilisation; K562 cells, 10 uM, 30 min; active = over 0.2 and 3.5 SD of the protein, either way, in both replicates (recomputed)
Compound in one assay: C1COCCN1CCN2C3=CC=CC=C3N=C2NC(=O)C4=CC(=CC=C4)[N+](=O)[O-] [IRAK-1-4 Inhibitor I]
The gist of the method: (§1)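 K562 cells at 2×10^6 cells/mL were given 10 μM compound for 30 min. Aliquots then went through 3 min of heating across 48°C-58°C, were pooled, and were extracted in PBS with 0.5% NP-40 at 4°C, and the supernatant after 21,000xg for 90 min was quantified by TMTpro 16plex LC-MS/MS with channel sums equalised. Thermal stability relative to control samples, from duplicates, is given as log2 fold change.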

Compound in another assay: C=CC(=O)N1CCC[C@@H](n2nc(-c3ccc(Oc4ccccc4)cc3)c3c(N)ncnc32)C1 [ibrutinib]
In short, it runs like this:
as §1

Compound in assay [1]: CC(=O)c1cnc2ccc(-c3cc(Cl)c(O)c(Cl)c3)nc2c1N[C@H]1CC[C@H](CN(C)C)CC1
The gist of the method:
as §1

Compound in the next assay: CC(C)(C)Cn1c(N)nc2ccc(-c3[nH]c(C(C)(C)C)nc3-c3ccc(F)cc3)nc21 [ralimetinib]
In short, it runs like this: as §1

Compound in assay [2]: CC(C)(O)CC(=O)NCCn1ccc2ncnc(Nc3ccc(Oc4cccc(C(F)(F)F)c4)c(Cl)c3)c21
In short, it runs like this: as §1

Compound in assay [3]: CC(C)C1=C2N=C(C=C(N2N=C1)NCC3=CC=CC=C3)NCCCCCCN
In short, it runs like this:
as §1

Compound in assay [4]: CC(C)C[C@@H](C=O)NC(=O)[C@H](CC(C)C)NC(=O)[C@H](CC(C)C)NC(=O)OCc1ccccc1
In short, it runs like this: as §1

Compound in a further assay: CC(C)N(C[C@H]1O[C@@H](n2cnc3c(N)ncnc32)[C@H](O)[C@@H]1O)[C@H]1C[C@@H](CCc2nc3cc(C(C)(C)C)ccc3[nH]2)C1 [pinometostat]
The gist of the method:
as §1

Compound in assay [5]: CC1=C(C(CC(=O)N1)C2=CC=C(C=C2)C(F)(F)F)C(=O)NC3=C(C=C4C(=C3)C=NN4)F
The gist of the method:
as §1

Compound in assay [6]: CC1=C(C2=C(C=C1)C(=O)C3=CC=CC=C3N2CCCN)C
In short, it runs like this: as §1

Compound in assay [7]: CC1=C(C=C(C=C1)NC(=O)C2=CC(=CC=C2)C(C)(C)C#N)NC3=CC4=C(C=C3)N=CN(C4=O)C
The gist of the method: as §1

Compound in assay [8]: CC1=C(C=C(C=C1)NC(=O)C2=CC(=CC=C2)N(C)C)NC(=O)C3=CC=C(C=C3)O
The gist of the method: as §1

Compound in assay [9]: CC1=CC=C(C=C1)SC2=C3C=C(SC3=CN=C2)C(=O)N
In short, it runs like this:
as §1

Compound in assay [10]: CC1=NC(=CC=C1)C2=C(N=C(N2)C(C)(C)C)C3=CC4=NC=CN=C4C=C3
The gist of the method:
as §1

Compound in the next assay: CCCCN(Cc1ccc(C(=O)NO)cc1)C(=O)Nc1ccccc1 [Nexturastat A]
The gist of the method: as §1

Compound in the next assay: CCCS(=O)(=O)Nc1ccc(F)c(C(=O)c2c[nH]c3ncc(-c4ccc(Cl)cc4)cc23)c1F [vemurafenib]
The gist of the method:
as §1

Compound in assay [11]: CCCS(=O)(=O)Nc1ccc(F)c(C(=O)c2c[nH]c3ncc(Cl)cc23)c1F
The gist of the method: as §1

Compound in assay [12]: CCCc1cc(C)[nH]c(=O)c1CNC(=O)c1cc(-c2ccnc(N3CCN(C)CC3)c2)cc2c1cnn2C(C)C
The gist of the method:
as §1

Compound in another assay: CCN(CC)Cc1ccc2cc(COC(=O)Nc3ccc(C(=O)NO)cc3)ccc2c1 [givinostat]
In short, it runs like this:
as §1

Compound in another assay: CCN(CCCOc1ccc2c(Nc3cc(CC(=O)Nc4cccc(F)c4)[nH]n3)ncnc2c1)CCOP(=O)(O)O [barasertib]
The gist of the method:
as §1

Chain of UniProt Q96JG6 (Q96JG6 whole entry, looked up): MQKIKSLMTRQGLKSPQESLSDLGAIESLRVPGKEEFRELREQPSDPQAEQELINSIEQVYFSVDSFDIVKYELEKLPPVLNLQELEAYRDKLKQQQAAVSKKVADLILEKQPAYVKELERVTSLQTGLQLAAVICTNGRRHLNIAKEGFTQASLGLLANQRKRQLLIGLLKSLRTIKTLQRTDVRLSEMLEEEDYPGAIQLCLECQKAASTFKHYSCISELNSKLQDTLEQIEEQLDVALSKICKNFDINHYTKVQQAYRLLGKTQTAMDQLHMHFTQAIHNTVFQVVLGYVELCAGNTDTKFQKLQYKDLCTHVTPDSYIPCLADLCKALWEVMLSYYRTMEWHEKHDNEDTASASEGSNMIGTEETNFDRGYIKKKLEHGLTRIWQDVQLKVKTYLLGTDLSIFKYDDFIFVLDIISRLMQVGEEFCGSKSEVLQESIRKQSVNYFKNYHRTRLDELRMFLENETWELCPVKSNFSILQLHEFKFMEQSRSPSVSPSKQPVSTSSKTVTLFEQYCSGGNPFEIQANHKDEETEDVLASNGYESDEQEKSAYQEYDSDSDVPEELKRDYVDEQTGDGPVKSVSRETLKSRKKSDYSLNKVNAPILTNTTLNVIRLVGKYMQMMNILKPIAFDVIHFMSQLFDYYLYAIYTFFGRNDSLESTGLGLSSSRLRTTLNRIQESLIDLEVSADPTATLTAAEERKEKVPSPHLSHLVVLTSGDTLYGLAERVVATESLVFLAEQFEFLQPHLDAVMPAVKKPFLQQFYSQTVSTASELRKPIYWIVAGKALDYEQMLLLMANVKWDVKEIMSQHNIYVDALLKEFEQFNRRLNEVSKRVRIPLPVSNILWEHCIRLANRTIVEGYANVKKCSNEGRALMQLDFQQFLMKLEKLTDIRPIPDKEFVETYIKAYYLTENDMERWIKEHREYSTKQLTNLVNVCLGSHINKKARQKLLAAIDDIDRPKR
Chain of UniProt O94967 (O94967 whole entry, looked up): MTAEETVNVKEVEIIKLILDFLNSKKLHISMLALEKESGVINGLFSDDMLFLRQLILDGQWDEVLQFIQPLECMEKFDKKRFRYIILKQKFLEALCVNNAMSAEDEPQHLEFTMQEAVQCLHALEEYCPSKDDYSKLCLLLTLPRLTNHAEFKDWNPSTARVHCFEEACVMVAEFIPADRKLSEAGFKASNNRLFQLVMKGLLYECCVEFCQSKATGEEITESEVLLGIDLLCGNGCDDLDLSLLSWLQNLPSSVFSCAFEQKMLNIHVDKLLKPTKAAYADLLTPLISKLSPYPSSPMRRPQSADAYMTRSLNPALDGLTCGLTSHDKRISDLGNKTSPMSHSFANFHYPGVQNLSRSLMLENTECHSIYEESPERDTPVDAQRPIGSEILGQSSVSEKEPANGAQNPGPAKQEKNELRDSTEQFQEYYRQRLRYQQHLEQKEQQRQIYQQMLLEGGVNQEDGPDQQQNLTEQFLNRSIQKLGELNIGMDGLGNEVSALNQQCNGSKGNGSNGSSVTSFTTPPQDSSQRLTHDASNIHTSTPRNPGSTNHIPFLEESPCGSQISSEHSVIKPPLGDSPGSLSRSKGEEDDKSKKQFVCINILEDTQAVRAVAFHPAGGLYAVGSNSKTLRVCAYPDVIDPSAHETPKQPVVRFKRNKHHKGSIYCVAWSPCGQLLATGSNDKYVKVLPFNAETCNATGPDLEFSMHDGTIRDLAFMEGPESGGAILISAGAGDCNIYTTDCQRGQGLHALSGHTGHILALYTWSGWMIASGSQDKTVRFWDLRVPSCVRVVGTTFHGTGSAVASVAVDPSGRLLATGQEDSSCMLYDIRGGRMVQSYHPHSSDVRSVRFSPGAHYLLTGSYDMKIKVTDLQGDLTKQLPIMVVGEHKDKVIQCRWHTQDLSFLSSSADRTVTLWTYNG
Chain of UniProt Q14157 (Q14157 whole entry, looked up): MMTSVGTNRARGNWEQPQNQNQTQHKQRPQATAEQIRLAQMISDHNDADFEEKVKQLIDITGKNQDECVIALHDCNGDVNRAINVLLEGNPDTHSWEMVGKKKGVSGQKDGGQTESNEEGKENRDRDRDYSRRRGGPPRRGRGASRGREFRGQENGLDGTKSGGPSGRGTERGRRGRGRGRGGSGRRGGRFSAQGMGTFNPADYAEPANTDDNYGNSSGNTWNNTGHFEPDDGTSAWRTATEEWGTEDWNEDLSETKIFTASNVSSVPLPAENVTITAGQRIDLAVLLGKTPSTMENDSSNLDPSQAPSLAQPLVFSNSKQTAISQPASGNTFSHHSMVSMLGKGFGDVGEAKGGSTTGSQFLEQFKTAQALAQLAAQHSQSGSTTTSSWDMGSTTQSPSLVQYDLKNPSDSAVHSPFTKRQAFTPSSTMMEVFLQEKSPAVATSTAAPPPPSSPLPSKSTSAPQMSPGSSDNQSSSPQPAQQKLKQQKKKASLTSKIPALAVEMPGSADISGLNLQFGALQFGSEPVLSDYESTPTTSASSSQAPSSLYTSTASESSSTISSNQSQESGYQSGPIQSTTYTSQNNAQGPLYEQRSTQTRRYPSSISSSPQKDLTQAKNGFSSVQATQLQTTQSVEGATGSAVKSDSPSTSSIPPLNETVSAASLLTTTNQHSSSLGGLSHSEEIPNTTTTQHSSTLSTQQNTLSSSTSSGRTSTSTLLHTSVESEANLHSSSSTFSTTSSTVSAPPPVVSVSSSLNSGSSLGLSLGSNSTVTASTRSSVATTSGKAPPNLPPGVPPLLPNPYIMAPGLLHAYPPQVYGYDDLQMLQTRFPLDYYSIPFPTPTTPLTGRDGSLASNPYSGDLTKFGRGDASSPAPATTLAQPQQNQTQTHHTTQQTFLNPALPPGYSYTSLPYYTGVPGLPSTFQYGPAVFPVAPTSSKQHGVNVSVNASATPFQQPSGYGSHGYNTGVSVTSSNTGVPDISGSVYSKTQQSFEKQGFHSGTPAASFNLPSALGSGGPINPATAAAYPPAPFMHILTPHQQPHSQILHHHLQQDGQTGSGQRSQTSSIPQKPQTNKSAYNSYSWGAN
Chain of UniProt Q5R3I4 (Q5R3I4 whole entry, looked up): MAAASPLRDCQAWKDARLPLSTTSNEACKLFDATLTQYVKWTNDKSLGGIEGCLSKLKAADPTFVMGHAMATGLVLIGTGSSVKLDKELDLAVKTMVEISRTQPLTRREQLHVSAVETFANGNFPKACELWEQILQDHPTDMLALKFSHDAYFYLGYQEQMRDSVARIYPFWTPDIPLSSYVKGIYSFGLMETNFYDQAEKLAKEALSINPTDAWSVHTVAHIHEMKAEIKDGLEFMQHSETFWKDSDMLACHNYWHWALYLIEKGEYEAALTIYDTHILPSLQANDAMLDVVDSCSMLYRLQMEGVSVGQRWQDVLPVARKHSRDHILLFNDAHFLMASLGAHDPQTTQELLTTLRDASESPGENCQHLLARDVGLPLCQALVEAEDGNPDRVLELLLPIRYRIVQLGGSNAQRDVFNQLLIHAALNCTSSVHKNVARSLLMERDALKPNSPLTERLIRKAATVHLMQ
Chain of UniProt Q9P253 (Q9P253 whole entry, looked up): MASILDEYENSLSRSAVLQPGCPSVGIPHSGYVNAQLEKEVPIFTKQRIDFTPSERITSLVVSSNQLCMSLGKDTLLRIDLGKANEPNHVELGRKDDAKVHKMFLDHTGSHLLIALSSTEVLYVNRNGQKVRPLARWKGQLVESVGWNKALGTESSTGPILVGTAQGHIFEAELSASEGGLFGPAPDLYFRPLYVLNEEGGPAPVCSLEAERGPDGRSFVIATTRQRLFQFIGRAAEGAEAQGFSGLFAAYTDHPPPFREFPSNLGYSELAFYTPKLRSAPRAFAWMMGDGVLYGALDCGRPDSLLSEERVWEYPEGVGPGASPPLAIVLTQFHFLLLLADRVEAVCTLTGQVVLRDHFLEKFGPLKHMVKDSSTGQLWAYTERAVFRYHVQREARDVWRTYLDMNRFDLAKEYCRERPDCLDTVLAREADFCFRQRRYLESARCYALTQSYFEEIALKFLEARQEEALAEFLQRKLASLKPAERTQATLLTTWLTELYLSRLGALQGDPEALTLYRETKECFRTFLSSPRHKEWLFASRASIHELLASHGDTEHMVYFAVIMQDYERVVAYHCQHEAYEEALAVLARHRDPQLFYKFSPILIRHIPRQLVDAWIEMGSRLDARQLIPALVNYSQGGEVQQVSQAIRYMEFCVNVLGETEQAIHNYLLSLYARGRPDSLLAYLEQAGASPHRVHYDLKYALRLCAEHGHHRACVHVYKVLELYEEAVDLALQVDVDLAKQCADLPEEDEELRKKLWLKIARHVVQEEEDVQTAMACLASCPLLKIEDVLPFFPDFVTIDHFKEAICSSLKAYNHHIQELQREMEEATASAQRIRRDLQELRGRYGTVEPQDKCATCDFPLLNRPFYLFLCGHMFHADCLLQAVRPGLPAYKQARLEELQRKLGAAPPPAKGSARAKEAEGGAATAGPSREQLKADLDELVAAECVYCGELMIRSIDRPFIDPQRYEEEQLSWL
Chain of UniProt P51809 (P51809 whole entry, looked up): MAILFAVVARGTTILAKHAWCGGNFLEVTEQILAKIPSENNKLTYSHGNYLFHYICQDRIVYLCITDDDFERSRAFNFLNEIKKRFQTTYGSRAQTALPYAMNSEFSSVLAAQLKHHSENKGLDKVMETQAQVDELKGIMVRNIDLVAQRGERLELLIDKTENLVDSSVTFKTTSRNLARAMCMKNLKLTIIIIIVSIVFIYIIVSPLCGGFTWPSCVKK
Chain of UniProt Q9H4I3 (Q9H4I3 whole entry, looked up): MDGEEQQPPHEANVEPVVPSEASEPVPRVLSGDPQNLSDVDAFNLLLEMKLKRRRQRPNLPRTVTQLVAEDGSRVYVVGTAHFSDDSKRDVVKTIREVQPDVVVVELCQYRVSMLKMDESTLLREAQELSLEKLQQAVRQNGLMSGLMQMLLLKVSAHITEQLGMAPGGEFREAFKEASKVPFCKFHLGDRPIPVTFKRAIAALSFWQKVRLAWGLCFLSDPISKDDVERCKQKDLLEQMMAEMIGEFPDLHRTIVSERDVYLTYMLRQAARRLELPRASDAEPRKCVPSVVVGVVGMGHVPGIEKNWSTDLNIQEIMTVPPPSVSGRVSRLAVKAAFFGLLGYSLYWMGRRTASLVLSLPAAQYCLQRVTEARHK

As for TRABD (UniProt Q9H4I3), the log2 fold change is -0.046 with IRAK-1-4 Inhibitor I; 0.007 in the assay with ibrutinib; -0.032 in assay [1]; 0.073 in the assay with ralimetinib; 0.277 in [2]; 0.416 (active) in [3]. Further, the log2 fold change in [4] is 0.045; with pinometostat it was 0.018; in assay [5], -0.005; in [6] it was -0.005; in [7] it was 0.014; in assay [8] it was -0.017. The log2 fold change in assay [9] was -0.005; in assay [10], -0.133; with Nexturastat A it was -0.03; with vemurafenib it was 0.125; in assay [11], -0.06; in assay [12], 0.147. Also, the log2 fold change is -0.041 with givinostat and 0.031 with barasertib.

As to UBAP2L isoform 5 (UniProt Q14157), the log2 fold change is 0.053 with IRAK-1-4 Inhibitor I; 0.04 in the assay with ibrutinib; 0.017 in assay [1]; -0.007 in the assay with ralimetinib; 0.003 in [2]; 0.053 in assay [3]. Besides, the log2 fold change in assay [4] was -0.012; in the assay with pinometostat it was -0.032; in assay [5] it was 0.009; in assay [6], 0.068; in assay [7] it was -0.014; in [8] it was 0.036. The log2 fold change is 0.017 in assay [9]; 0.013 in assay [10]; 0.017 in the assay with Nexturastat A; -0.008 with vemurafenib; 0.006 in [11]; -0.03 in [12]. In addition, the log2 fold change with givinostat and with barasertib was 0.011 throughout.

As to VPS50 (UniProt Q96JG6), the log2 fold change is -0.046 with IRAK-1-4 Inhibitor I; -0.009 with ibrutinib; -0.003 in [1]; 0.12 with ralimetinib; -0.138 in [2]; -0.099 in assay [3]. In addition, the log2 fold change in assay [4] was 0.053; with pinometostat it was -0.014; in assay [5], 0.025; in assay [6], 0.023; in assay [7] it was -0.007; in [8] it was -0.076. For the same target, the log2 fold change in assay [9] was 0.054; in assay [10], 0.054; with Nexturastat A, -0.052; with vemurafenib, 0.077; in assay [11] it was 0.066; in assay [12], 0.09. The log2 fold change is 0.014 with givinostat and 0.059 with barasertib.

Turning to VPS18 (UniProt Q9P253), the log2 fold change in the assay with IRAK-1-4 Inhibitor I was -0.02; with ibrutinib, -0.029; in assay [1], -0.029; in the assay with ralimetinib, -0.037; in [2], -0.024; in [3] it was -0.319. The log2 fold change is 0.053 in [4]; 0.055 in the assay with pinometostat; -0.019 in assay [5]; 0.059 in [6]; 0.051 in assay [7]; -0.025 in [8]. For the same target, the log2 fold change in assay [9] was -0.029; in assay [10], -0.004; with Nexturastat A it was 0.04; in the assay with vemurafenib it was 0.017; in assay [11], 0.017; in assay [12], 0.004. Also, the log2 fold change in the assay with givinostat was 0.035; with barasertib, 0.088.

On to WDR47 (UniProt O94967), for which the log2 fold change was -0.089 in the assay with IRAK-1-4 Inhibitor I; 0.055 in the assay with ibrutinib; 0.028 in [1]; -0.005 with ralimetinib; -0.03 in [2]; 0.028 in [3]. The log2 fold change in [4] is -0.048; with pinometostat, -0.017; in assay [5], 0.024; in assay [6], 0.015; in assay [7] it was -0.031; in [8], -0.031. For the same target, the log2 fold change is 0.07 in assay [9]; 0.127 in [10]; -0.048 with Nexturastat A; -0.023 with vemurafenib; -0.045 in assay [11]; -0.004 in assay [12]. The results for the log2 fold change with givinostat and with barasertib were 0.004 and -0.007, respectively.

Turning to TTC38 (UniProt Q5R3I4), the log2 fold change was 0.129 with IRAK-1-4 Inhibitor I; -0.048 with ibrutinib; 0.023 in assay [1]; 0.017 with ralimetinib; -0.204 in assay [2]; -0.06 in [3]. In addition, the log2 fold change in [4] is -0.195; with pinometostat, 0.027; in [5] it was -0.081; in assay [6] it was 0.801 (active); in [7], -0.039; in assay [8] it was 0.405. Besides, the log2 fold change was 0.127 in assay [9]; 0.019 in assay [10]; 1.05 (active) in the assay with Nexturastat A; 0.031 in the assay with vemurafenib; 0.012 in assay [11]; 0.141 in assay [12]. Also, the log2 fold change is 0.938 (active) with givinostat and 0.023 with barasertib.

Take VAMP7 (UniProt P51809): the log2 fold change in the assay with IRAK-1-4 Inhibitor I was 0.018; in the assay with ibrutinib, -0.048; in assay [1] it was -0.041; in the assay with ralimetinib, -0.022; in [2] it was -0.006; in [3], -0.169. The log2 fold change in assay [4] was -0.001; in the assay with pinometostat, -0.027; in assay [5], -0.011; in [6] it was 0.025; in [7], -0.014; in [8], 0.011. Further, the log2 fold change in assay [9] is 0.053; in assay [10], 0.005; with Nexturastat A it was -0.069; with vemurafenib, 0.022; in assay [11], -0.01; in assay [12], -0.016. In addition, the values for the log2 fold change with givinostat and with barasertib were 0.011 and 0.017, respectively.
